Screening results from PubChem.
aSyn yeast inh – qHTS of alpha-syn Inhibitors. 370,000 compounds, 0.14% hits. Yeast expressing alpha-synuclein, growth rescue, BacTiter-Glo, 24 h. Potency, µM (top dose mostly 46.1 µM), for the others: at the top dose growth rescue (activation), actives largely listed as activators; note: % of control where 0% means no effect; nearly all actives have a fitted effect of over 65% in size
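Screening used galactose-induced yeast with toxic alpha-synuclein levels, exposed to compound for 24 hr at 30 deg C. Cell growth, read with BacTiter-Glo luminescence, gave the measured signal.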
FUS yeast rescue – qHTS for Suppressors of FUS Proteinopathy: Primary screen using FUS-linked yeast assay | S. cerevisiae FUS-expressing, growth rescue, OD600, 24 h | Potency, µM (doses to about 76.6 µM), hits mostly activators | 390,000 compounds, 0.24% hits;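 note: plate controls were DMSO vehicle for no effect and reference control for full effect; nearly all actives have a fitted effect of over 55% in size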
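Galactose (2%) drives FUS expression in yeast precultured in raffinose; seeding density OD 0.005. Test compounds incubated 24hr at 30C and 99% humidity before absorbance at 600 nm was measured.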
Mito fusion yeast – qHTS Assay for Small Molecule Inhibitors of Mitochondrial Division or Activators of Mitochondrial Fusion | S. cerevisiae fusion-defective mutant growth rescue, CellTiterGlo 48 h | 320,000 compounds, 0.23% hits | Potency, µM (doses to about 46.1 µM), for the others: at the top dose growth rescue (activation), usual class: activators; note: % of control where 0% means no effect; nearly all actives have a fitted effect of over 45% in size
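S. cerevisiae fusion-defective temperature-sensitive mutants (e.g. fzo1-1, mgm1-5) grown 48 h at 37C in YPEG (ethanol/glycerol non-fermentable) medium with 23 nl compound per well; growth rescue read as CellTiterGlo luminescence.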
Abeta yeast res – qHTS for compounds that reverse cellular toxicity of Amyloid beta (A-beta) peptide in yeast: Primary Screen; yeast expressing A-beta42, growth rescue, OD600, 48 h; response scale: 0% DMSO, 100% iron-clioquinol control; Potency, µM (doses to about 46.1 µM), usual class: activators; 410,000 compounds, 0.063% hits; AID 1347071, 2019; note: nearly all actives have a fitted effect of over 55% in size
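Yeast growth medium received pinned compounds, then yeast cells expressing toxic A-beta were added; plates incubated at 30 C for 48 hr. Growth read as absorbance at 600 nm, normalized to DMSO and equimolar FeCl3 plus clioquinol controls.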
TDP43 rescue – qHTS of TDP-43 Inhibitors. TDP-43 expressing yeast growth rescue, BacTiter-Glo, 24 h. Potency, µM (titrated, usually from 46.1 µM), for the others: top-dose growth rescue (activation), actives largely listed as activators. 410,000 compounds, 1.8% hits. AID 652104, 2013; note: % of control where 0% means no effect; nearly all actives have a fitted effect of over 50% in size
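Galactose-induced TDP-43 yeast, OD600=0.02, compound pinned; 24 hr, 30 deg C; BacTiter-Glo luminescence for growth. Inhibitors of TDP-43 toxicity read as activators.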
ERG Ets-DNA blk – qHTS for Small Molecule Inhibitors of the ERG Ets/DNA interaction | Transcriptional regulator ERG (Homo sapiens), P11308 | fluorescence polarization, His-ERG Ets domain / labelled DNA | Potency, µM (doses to about 76.9 µM), for the others: at the highest dose FP activity, negative = inhibition, actives largely listed as inhibitors | 370,000 compounds, 0.028% hits; active = well fitted inhibition curve with a large enough effect in the polarisation, with a control signal flat; inconclusive = small, poorly fitted or top-dose-only effect, or effect the other way, or a change in a side signal; inactive = no such curve, though single readings can be large or run the other way; the % refers to the polarisation;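 note: polarization taken with two DNA probes labelled with fluorescein and Texas red; % of control where 0% means no effect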
Target sequence (P11308 whole entry, looked up, the tested form may be a part): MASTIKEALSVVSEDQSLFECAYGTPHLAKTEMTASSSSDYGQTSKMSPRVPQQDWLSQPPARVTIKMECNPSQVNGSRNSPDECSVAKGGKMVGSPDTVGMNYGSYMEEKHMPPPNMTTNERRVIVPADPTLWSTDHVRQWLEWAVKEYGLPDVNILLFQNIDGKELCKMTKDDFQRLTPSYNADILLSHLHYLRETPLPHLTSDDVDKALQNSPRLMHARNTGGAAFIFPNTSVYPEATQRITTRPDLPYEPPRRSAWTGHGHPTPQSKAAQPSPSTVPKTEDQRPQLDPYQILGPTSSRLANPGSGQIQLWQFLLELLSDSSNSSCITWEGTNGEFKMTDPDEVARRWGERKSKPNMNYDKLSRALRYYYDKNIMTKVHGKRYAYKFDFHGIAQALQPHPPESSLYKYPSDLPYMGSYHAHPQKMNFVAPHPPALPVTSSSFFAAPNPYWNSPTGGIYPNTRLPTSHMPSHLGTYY
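His-tagged ERG Ets domain (1 uM in the protein solution; 300mM KCl, 50mM Tris-HCl, 1mM EDTA, 1mM DTT, pH 7.5) received compound, then a probe mix of 5 nM fluorescein-DNA and 100nM Texas-615-DNA. Fluorescence polarization was read for both dyes.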
* = called active by the depositor; [ ] = another dose, or the depositor's remark. This is a sample that favours compounds with a hit; in the whole collection about 2.2% have one here. Unless noted, calls come from the whole dose curve; as a rule, active = well fitted curve in the direction sought with a large enough effect; inconclusive = small, poorly fitted or top-dose-only effect, or another doubt; inactive = no such curve, though single readings can be large; an effect the other way counts as inactive or inconclusive. Potency is the fitted concentration of half-maximal effect.

What do the screens show for `CCOC(=O)c1ccccc1NC(=O)N(Cc1ccco1)C1CCN(C(C)=O)CC1`?
FUS yeast rescue: inactive; Abeta yeast res: inactive; TDP43 rescue: -20.9%; ERG Ets-DNA blk: 3.8%

Results for C=CCn1c(SCc2ccc3nonc3c2)nnc1-c1cccs1 ?
aSyn yeast inh: 11.5%; FUS yeast rescue: inactive; Mito fusion yeast: 1.7%; Abeta yeast res: inactive; TDP43 rescue: 17.8µM*; ERG Ets-DNA blk: 8.7%

Results for Cc1nn2c(COc3ccc(NC(=O)c4ccccc4Cl)cc3)nnc2c2ccccc12 ?
aSyn yeast inh: inconclusive; FUS yeast rescue: 22.4µM*; Mito fusion yeast: 19.4%; Abeta yeast res: inactive; TDP43 rescue: -4.1%; ERG Ets-DNA blk: -1.3%

What do the screens show for `Cc1cccc2c(C(=O)N3CCN(C(=O)c4ccco4)CC3)cc(-c3cccc(Br)c3)nc12`?
aSyn yeast inh: 10.9%; FUS yeast rescue: inactive; Mito fusion yeast: 4.8%; Abeta yeast res: inactive; TDP43 rescue: 28.2µM*; ERG Ets-DNA blk: 0.2%

What do the screens show for `CC(C)OCCCNC(=O)CCCn1c(=O)[nH]c2ccsc2c1=O`?
FUS yeast rescue: inactive; Abeta yeast res: inactive; TDP43 rescue: 16.4%; ERG Ets-DNA blk: -4.7%

Results for COc1ccc(C2=Nc3ccccc3N(C(=O)c3ccc4c(c3)OCO4)C2C(=O)NCc2ccccc2)cc1 (configuration not stated) ?
aSyn yeast inh: 7.1%; FUS yeast rescue: inconclusive; Abeta yeast res: inactive; TDP43 rescue: inconclusive

How did COc1ccc(C(=O)NCc2ccccc2)cc1Br do in these assays?
aSyn yeast inh: 8.1%; FUS yeast rescue: inactive; Mito fusion yeast: 0.0%; Abeta yeast res: inactive; TDP43 rescue: inconclusive; ERG Ets-DNA blk: -7.6%

What do the screens show for `COc1ccccc1Nc1cc(C)nc2nc(-c3ccccc3)nn12`?
FUS yeast rescue: inactive; Abeta yeast res: inactive; TDP43 rescue: 12.6µM*; ERG Ets-DNA blk: -2.0%

Results for COc1ccc(C2c3[nH]c4ccccc4c3C[C@H]3C(=O)N(c4ccccc4C(=O)N4CCC(C(=O)O)CC4)C(=O)N23)cc1 (some centres not stated) ?
aSyn yeast inh: 0.3%; FUS yeast rescue: 22.4µM*; Mito fusion yeast: 1.4%; Abeta yeast res: inactive; TDP43 rescue: 6.9%; ERG Ets-DNA blk: -0.7%

Results for NNC(=O)c1cc2ccccc2[nH]1 ?
aSyn yeast inh: -14.7%; FUS yeast rescue: inactive; Mito fusion yeast: -4.7%; Abeta yeast res: inactive; ERG Ets-DNA blk: -7.9%

How did Cc1cccc(NC(=S)/N=C(\N)Nc2nc(C)c3ccccc3n2)c1 do in these assays?
aSyn yeast inh: -9.7%; FUS yeast rescue: inactive; Mito fusion yeast: 17.7%; Abeta yeast res: inconclusive; TDP43 rescue: 20µM*; ERG Ets-DNA blk: -11.8%

How did CCN(C(=O)C1CCCN(c2ncnc3c2nc2n3CCCCC2)C1)c1cccc(Cl)c1 (configuration not stated) do in these assays?
aSyn yeast inh: -14.5%; FUS yeast rescue: inconclusive; Mito fusion yeast: 18.5%; Abeta yeast res: inactive; TDP43 rescue: 25.1µM*; ERG Ets-DNA blk: 14.8%

How did Cc1cc(Nc2ccc(Br)cc2)n2nc(-c3ccccc3C)nc2n1 do in these assays?
FUS yeast rescue: inactive; Abeta yeast res: inactive; TDP43 rescue: 14.1µM*; ERG Ets-DNA blk: -5.6%

Results for CC1=C(C(=O)N(C(C)C)C(C)C)CC(CC(=O)NCCc2ccccn2)C(=O)N1Cc1ccc(C(C)(C)C)cc1 (configuration not stated) ?
aSyn yeast inh: -0.7%; FUS yeast rescue: inconclusive; Abeta yeast res: inactive; TDP43 rescue: -1.0%

Results for COc1ccc(N2CCN(C(=O)COc3cccc4ccccc34)CC2)cc1 ?
aSyn yeast inh: 15.1%; Mito fusion yeast: 5.7%; Abeta yeast res: inactive; TDP43 rescue: 12.6µM*; ERG Ets-DNA blk: -5.3%

How did O=c1[nH]c2cccc(Cl)c2c2ccccc12 do in these assays?
aSyn yeast inh: 18.2%; FUS yeast rescue: inactive; Abeta yeast res: inactive; TDP43 rescue: 13.1%

Results for COc1cc2c(cc1OC)CN(C(=O)Nc1ccccc1Cl)CC2 ?
aSyn yeast inh: 5.8%; FUS yeast rescue: inactive; Mito fusion yeast: 26.4%; Abeta yeast res: inactive; TDP43 rescue: 11.2µM*; ERG Ets-DNA blk: -0.1%

What do the screens show for `COc1cc(C2CC(=O)N(CC(=O)Nc3ccccc3F)c3ccccc3S2)cc(OC)c1OC` (configuration not stated)?
aSyn yeast inh: -4.5%; FUS yeast rescue: inconclusive; Abeta yeast res: inactive; TDP43 rescue: -4.1%; ERG Ets-DNA blk: 1.4%

Results for CCN(C(=O)CSc1nc2cc(C(=O)O)ccc2c(=O)n1-c1ccccc1F)C1CCS(=O)(=O)C1 (configuration not stated) ?
aSyn yeast inh: 4.5%; Abeta yeast res: inactive; TDP43 rescue: 24.6%

How did O=C(NCCOc1ccccc1Cl)c1ncn[nH]1 do in these assays?
aSyn yeast inh: 1.6%; FUS yeast rescue: inactive; Mito fusion yeast: 6.9%; Abeta yeast res: inactive; TDP43 rescue: 7.6%; ERG Ets-DNA blk: -7.0%

Results for O=C(NC1CC1)C1=C[C@@H](c2csc3ccccc23)C[C@@H](OCc2ccc(CO)cc2)O1 ?
aSyn yeast inh: 28.8%; FUS yeast rescue: inconclusive; Mito fusion yeast: 2.0%; Abeta yeast res: inactive; TDP43 rescue: 14.1µM*; ERG Ets-DNA blk: -6.0%

Results for COc1ccc(-c2csc(N3CCN(C(=O)c4ccccc4)CC3)n2)cc1 ?
aSyn yeast inh: 2.8%; FUS yeast rescue: inactive; Mito fusion yeast: 10.8%; Abeta yeast res: inactive; TDP43 rescue: inconclusive; ERG Ets-DNA blk: -4.2%

What do the screens show for `Cc1ccc(Sc2ccc(NC(=O)CCl)cc2)cc1C`?
aSyn yeast inh: -35.0%; FUS yeast rescue: inactive; Mito fusion yeast: 14.1µM*; Abeta yeast res: inactive; TDP43 rescue: inconclusive; ERG Ets-DNA blk: 4.8%

What do the screens show for `C[C@]12c3[nH]c4ccc(Cl)cc4c3CCN1C(=O)[C@@H](CC(=O)NCC13CC4CC(CC(C4)C1)C3)C[C@@H]2C(=O)N1CCCCC1`?
aSyn yeast inh: 15.8µM*; FUS yeast rescue: inactive; Abeta yeast res: inactive; TDP43 rescue: 19.2%; ERG Ets-DNA blk: -6.9%

Results for Cc1nn(-c2ccccc2)c2c1N(CCCC(=O)NCc1ccccc1)C(=O)CS2 ?
FUS yeast rescue: inactive; Abeta yeast res: inactive; TDP43 rescue: inconclusive; ERG Ets-DNA blk: -2.7%

What do the screens show for `Cc1ccnc(NC(=S)N2CCC(Nc3cccc(C(F)(F)F)c3)CC2)c1`?
FUS yeast rescue: inactive

Results for CCn1cc(C(=O)N2CCN(c3ccc(F)cc3)CC2)c(=O)c2cc(S(=O)(=O)N3CCOCC3)ccc21 ?
FUS yeast rescue: inactive; Abeta yeast res: inactive; TDP43 rescue: -15.0%; ERG Ets-DNA blk: 8.1%

Results for COc1ccc(C(=O)NC(=S)NNC(=O)c2cnccn2)cc1OC ?
aSyn yeast inh: 0.2%; Mito fusion yeast: -0.6%; Abeta yeast res: inactive; TDP43 rescue: -14.9%; ERG Ets-DNA blk: -12.8%
